Test results taken from PubChem BioAssay (NCI).
About 83,000 compounds went through this panel and 20% of them were active in at least one assay; those are over-represented in the sample as a whole.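 Interpretation: 100, growth as untreated; towards 0, rising growth inhibition; 0, no net growth; 0 to -100, cell death. Compounds scoring below 10 were considered active.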 Calls of active or inactive are those of the source.

Key:
Assay in all cases: NCI-60 one-dose screen, 48 h (100 = growth as untreated, 0 = no growth, -100 = all killed)
Settings in all cases: 10 µM unless noted
HT29 colon = system: HT29 colon
SNB-75 CNS = system: SNB-75 CNS
SNB-19 CNS = system: SNB-19 CNS
U251 CNS = system: U251 CNS
SK-MEL-5 melanoma = system: SK-MEL-5 melanoma
UACC-62 melanoma = system: UACC-62 melanoma
LOX IMVI melanoma = system: LOX IMVI melanoma
SK-MEL-28 melanoma = system: SK-MEL-28 melanoma
SK-MEL-2 melanoma = system: SK-MEL-2 melanoma
EKVX NSCLC = system: EKVX NSCLC
SN12C renal = system: SN12C renal
UO-31 renal = system: UO-31 renal
ACHN renal = system: ACHN renal
CAKI-1 renal = system: CAKI-1 renal
A498 renal = system: A498 renal
CCRF-CEM leukemia = system: CCRF-CEM leukemia
MOLT-4 leukemia = system: MOLT-4 leukemia
SR leukemia = system: SR leukemia
TK-10 renal = system: TK-10 renal

Measured: growth

O=C(Nc1ccc(Cl)cc1)c1cc2c(cc1O)[nH]c1ccccc12
inactive: SNB-75 CNS 38.3% | SNB-19 CNS 36.9% | U251 CNS 22.1% | UACC-62 melanoma 10.2% | LOX IMVI melanoma 30.4% | SK-MEL-28 melanoma 38.6% | SK-MEL-2 melanoma 22.3% | EKVX NSCLC 10.8% | SN12C renal 20.1% | UO-31 renal 39.9% | ACHN renal 22.2% | CAKI-1 renal 10.2% | A498 renal 29.8% | CCRF-CEM leukemia 18.1%
active: HT29 colon 1.2% | SK-MEL-5 melanoma 0.256% | MOLT-4 leukemia -9.5% | SR leukemia 1.22%

O=C(Nc1ccc(Oc2ccc(NC(=O)Nc3ccc([N+](=O)[O-])cc3)cc2)cc1)Nc1ccc([N+](=O)[O-])cc1
active: HT29 colon 8.5% | SK-MEL-5 melanoma -76.1% | SK-MEL-2 melanoma -27.5% | UO-31 renal -4.36% | CCRF-CEM leukemia -32% | MOLT-4 leukemia -26.4% | SR leukemia -3.7%
inactive: SNB-75 CNS 42.6% | SNB-19 CNS 29.7% | U251 CNS 17.6% | UACC-62 melanoma 15.6% | LOX IMVI melanoma 12.4% | SK-MEL-28 melanoma 24.8% | SN12C renal 12.1% | TK-10 renal 15.1% | ACHN renal 10.2% | CAKI-1 renal 13.9% | A498 renal 13%

COc1cc(/C=C/C(=O)c2ccc(F)cc2)ccc1OCCCCCOc1cc2c(cc1OC)C(=O)N1CCCC1C=N2 (stereo not drawn)
active: HT29 colon -18.8% | SNB-75 CNS -57.5% | SNB-19 CNS 2.88% | U251 CNS -77.5% | SK-MEL-5 melanoma -78.1% | UACC-62 melanoma -92.4% | LOX IMVI melanoma -94% | SK-MEL-28 melanoma -48% | SK-MEL-2 melanoma -18% | EKVX NSCLC -20.9% | SN12C renal -2.73% | TK-10 renal -9.06% | ACHN renal -9.07% | CAKI-1 renal -1.54% | A498 renal -65.5% | MOLT-4 leukemia -28.9% | SR leukemia -32.6%

O=c1ccn(C2CCCO2)c(=O)[nH]1 (stereo not drawn)
inactive: HT29 colon 98.3% | SNB-75 CNS 91.9% | SNB-19 CNS 109% | U251 CNS 97.2% | SK-MEL-5 melanoma 111% | UACC-62 melanoma 109% | LOX IMVI melanoma 107% | SK-MEL-28 melanoma 108% | SK-MEL-2 melanoma 124% | SN12C renal 109% | UO-31 renal 95.4% | TK-10 renal 120% | ACHN renal 98.7% | CAKI-1 renal 110% | CCRF-CEM leukemia 97% | MOLT-4 leukemia 97.7% | SR leukemia 114%

O=C1OC(c2ccc(-c3ccccc3)cc2)=C/C1=C/c1cccs1
inactive: HT29 colon 125% | SNB-75 CNS 95.7% | SNB-19 CNS 131% | U251 CNS 100% | SK-MEL-5 melanoma 78.2% | UACC-62 melanoma 74.6% | LOX IMVI melanoma 99.4% | SK-MEL-28 melanoma 102% | EKVX NSCLC 78.8% | SN12C renal 80.9% | UO-31 renal 82.9% | TK-10 renal 86.8% | ACHN renal 85.7% | CAKI-1 renal 81.7% | A498 renal 97.1% | MOLT-4 leukemia 87.3% | SR leukemia 91.5%
active: CCRF-CEM leukemia -27.1%

CCC(C)CC(C)C(=O)c1c(O)ccn(OC)c1=O (stereo not drawn)
inactive: HT29 colon 124% | SNB-75 CNS 88% | SNB-19 CNS 78% | U251 CNS 60.6% | SK-MEL-5 melanoma 84% | UACC-62 melanoma 92.3% | LOX IMVI melanoma 32.4% | SK-MEL-28 melanoma 77.6% | SK-MEL-2 melanoma 102% | SN12C renal 69.7% | UO-31 renal 58.3% | TK-10 renal 98.7% | ACHN renal 46.1% | CAKI-1 renal 92.9% | A498 renal 98.7% | CCRF-CEM leukemia 39.8% | MOLT-4 leukemia 68.1% | SR leukemia 47.1%

CN(C)CCCN1c2nc3ccccc3cc2Sc2cc3ccccc3nc21
active: HT29 colon -88.6% | SNB-75 CNS 9.61% | SNB-19 CNS -56.1% | U251 CNS -84% | SK-MEL-5 melanoma -75.9% | UACC-62 melanoma -91.3% | LOX IMVI melanoma -100% | SK-MEL-28 melanoma -92.9% | EKVX NSCLC -50.9% | SN12C renal -22.4% | UO-31 renal -22.7% | ACHN renal -100% | CAKI-1 renal -17.2% | A498 renal -5.96% | MOLT-4 leukemia -57.9% | SR leukemia -38.2%
inactive: SK-MEL-2 melanoma 13%

COc1ccc(C(=O)COc2cccc(/C=C3\Oc4ccc5ccccc5c4C3=O)c2)cc1
active: LOX IMVI melanoma -80.4% | UO-31 renal -54.4%
inactive: HT29 colon 46.2% | SNB-75 CNS 44.8% | SNB-19 CNS 105% | U251 CNS 84% | SK-MEL-5 melanoma 78.6% | UACC-62 melanoma 76.4% | SK-MEL-28 melanoma 116% | SK-MEL-2 melanoma 59.1% | EKVX NSCLC 89.6% | SN12C renal 75% | ACHN renal 97.5% | CAKI-1 renal 27.6% | A498 renal 139% | SR leukemia 15.9%

ClC1=C(Cl)C(=C2C(Cl)=C(Cl)C(Cl)=C2Cl)C(Cl)=C1Cl
inactive: HT29 colon 96.2% | SNB-75 CNS 94.4% | SNB-19 CNS 105% | U251 CNS 103% | SK-MEL-5 melanoma 103% | UACC-62 melanoma 99.3% | LOX IMVI melanoma 97.9% | SK-MEL-28 melanoma 111% | SK-MEL-2 melanoma 95.8% | SN12C renal 98.5% | UO-31 renal 81% | TK-10 renal 94.1% | A498 renal 88.2% | MOLT-4 leukemia 82.1% | SR leukemia 103%

O=C1OCCCCCCCCCC#Cc2ccccc21
inactive: HT29 colon 70.8% | SNB-75 CNS 88.7% | SNB-19 CNS 98.6% | U251 CNS 115% | SK-MEL-5 melanoma 89% | UACC-62 melanoma 99.2% | LOX IMVI melanoma 140% | SK-MEL-28 melanoma 110% | SK-MEL-2 melanoma 109% | EKVX NSCLC 115% | SN12C renal 113% | TK-10 renal 122% | ACHN renal 145% | CAKI-1 renal 97.1% | A498 renal 98.3% | MOLT-4 leukemia 85.7% | SR leukemia 87.4%

CN(C)c1ccc(/C=C(\C#N)c2nc3ccccc3c(=O)[nH]2)cc1
inactive: HT29 colon 87.6% | SNB-75 CNS 113% | SNB-19 CNS 94.7% | U251 CNS 77.4% | SK-MEL-5 melanoma 89.3% | UACC-62 melanoma 94.8% | LOX IMVI melanoma 83.8% | SK-MEL-28 melanoma 110% | EKVX NSCLC 92% | SN12C renal 90.8% | UO-31 renal 35.7% | TK-10 renal 101% | ACHN renal 96.1% | CAKI-1 renal 98% | A498 renal 90.7% | CCRF-CEM leukemia 107% | MOLT-4 leukemia 118% | SR leukemia 154%

COc1ccc(Cn2cc3c(c2-c2ccccc2)CCc2cncnc2-3)cc1
inactive: HT29 colon 19.7% | SNB-75 CNS 71.1% | SNB-19 CNS 62.8% | U251 CNS 47% | SK-MEL-5 melanoma 55.4% | UACC-62 melanoma 33.3% | LOX IMVI melanoma 52.3% | SK-MEL-28 melanoma 59.3% | SK-MEL-2 melanoma 28.2% | SN12C renal 62.7% | UO-31 renal 55.2% | TK-10 renal 109% | ACHN renal 76.8% | CAKI-1 renal 36.2% | A498 renal 45.8% | CCRF-CEM leukemia 42.6% | MOLT-4 leukemia 80% | SR leukemia 57.7%

CCCCn1c(Cc2ccc(Cl)cc2)nc2cc(OC)c(OC)cc2c1=O
inactive: HT29 colon 107% | SNB-75 CNS 104% | SNB-19 CNS 150% | U251 CNS 88.5% | SK-MEL-5 melanoma 41% | UACC-62 melanoma 52.5% | LOX IMVI melanoma 79.9% | SK-MEL-28 melanoma 116% | EKVX NSCLC 59.1% | SN12C renal 83.6% | UO-31 renal 54.4% | TK-10 renal 102% | ACHN renal 75.8% | CAKI-1 renal 72.5% | A498 renal 101% | SR leukemia 59.4%
active: CCRF-CEM leukemia -68.8% | MOLT-4 leukemia -48.7%

CC(=O)Oc1c(C)c(OC(C)=O)c2c(c1C(C)=O)OC1CC(=O)C(C(C)=O)=C(O)C21C (stereo not drawn)
inactive: HT29 colon 100% | SNB-75 CNS 94.7% | SNB-19 CNS 95.4% | U251 CNS 91.6% | SK-MEL-5 melanoma 95.4% | UACC-62 melanoma 95.9% | LOX IMVI melanoma 86.7% | SK-MEL-28 melanoma 119% | SK-MEL-2 melanoma 107% | EKVX NSCLC 96.9% | SN12C renal 95.5% | UO-31 renal 89% | ACHN renal 97% | CAKI-1 renal 99.3% | A498 renal 136% | CCRF-CEM leukemia 102% | MOLT-4 leukemia 64%

O=c1c(O)cccn1CCCNCCCN(CCCn1cccc(O)c1=O)CCCn1cccc(O)c1=O
inactive: HT29 colon 111% | SNB-75 CNS 104% | SNB-19 CNS 99.8% | U251 CNS 93.8% | SK-MEL-5 melanoma 105% | UACC-62 melanoma 100% | LOX IMVI melanoma 83.8% | SK-MEL-28 melanoma 116% | SK-MEL-2 melanoma 122% | EKVX NSCLC 93% | SN12C renal 87% | UO-31 renal 104% | ACHN renal 101% | CAKI-1 renal 103% | A498 renal 129% | CCRF-CEM leukemia 147%

O=C(Oc1ccc[nH]c1=O)c1cccc(Cl)c1
inactive: HT29 colon 97.4% | SNB-75 CNS 53.2% | SNB-19 CNS 85.8% | U251 CNS 92.7% | SK-MEL-5 melanoma 99.8% | UACC-62 melanoma 95.3% | LOX IMVI melanoma 90.8% | SK-MEL-28 melanoma 127% | SK-MEL-2 melanoma 108% | EKVX NSCLC 104% | SN12C renal 108% | UO-31 renal 96.2% | ACHN renal 96% | CAKI-1 renal 101% | A498 renal 127% | CCRF-CEM leukemia 123% | MOLT-4 leukemia 115% | SR leukemia 99.2%

Cc1nc2cc(NC(=O)CN3CCN(CCN4C(=O)c5cccc6cccc(c56)C4=O)CC3)ccc2s1
inactive: HT29 colon 33.6% | SNB-75 CNS 57.1% | SNB-19 CNS 44.7% | U251 CNS 43.4% | SK-MEL-5 melanoma 39.4% | UACC-62 melanoma 62.5% | LOX IMVI melanoma 39.9% | SK-MEL-28 melanoma 86.4% | SK-MEL-2 melanoma 73% | EKVX NSCLC 69.9% | SN12C renal 39.8% | UO-31 renal 53.6% | TK-10 renal 87.9% | ACHN renal 33.9% | CCRF-CEM leukemia 31.7% | SR leukemia 22%
active: MOLT-4 leukemia 9.64%
